High-throughput results from PubChem.
Shown are actives, neighbours in structure and some others; about 4.6% of the full set was active somewhere.
Marburg entry inh: blocks Marburg virus binding to or entry into cells; Marburg virus pseudotyped entry inhibition, cell reporter; Potency, µM (titrated, usually from 37.8 µM), for inactives: top-dose activity change, negative = inhibition, hits mostly inhibitors; hit rate 1.8% among 300,000; AID 540276; calls by dose curve; tested in HEK293 cells
HCV inhibitor: blocks hepatitis C virus; Potency, µM (highest dose often 41.8 µM), inactives show at the top dose activity change, negative = inhibition, hits mostly inhibitors; Huh7.5.1 HCVcc-Cre infection, luciferase reporter, 44 h; hit rate 3.4% among 340,000; AID 651820; active = well fitted inhibition curve with a large enough effect; inconclusive = small, poorly fitted or top-dose-only effect, or another doubt; inactive = no such curve, though single readings can be large or run the other way
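Compounds are dispensed onto cells plated 4 h earlier at 1,000 per well, with HCVcc-Cre virus (about 0.5 moi) added next. Following 44 h of culture, luminescent signal is measured for 15 sec after 15 min with substrate at room temperature.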
Vaccinia mCherry: inhibitors of vaccinia virus infection (mCherry reporter signal). Vaccinia virus mCherry reporter infection, fluorescence. Potency, µM (highest dose often 36.5 µM), without a hit: top-dose activity change, negative = inhibition, actives largely listed as inhibitors. hit rate 0.63% among 310,000. AID 720579; calls by dose curve; tested in A549 cells; note: nearly all actives have a fitted effect of over 35% in size
VACV Venus inh: vaccinia inhibition (Venus reporter) | AID 720580 | Vaccinia virus Venus reporter expression, fluorescence | hit rate 0.46% among 330,000 | Potency, µM (doses to about 36.5 µM), for inactives: top-dose activity change, negative = inhibition, usual class: inhibitors; calls by dose curve; tested in A549 cells; note: nearly all actives have a fitted effect of over 30% in size
Lassa entry inh: Lassa virus entry inhibition; Lassa virus pseudotype entry inhibition, cell reporter; Potency, µM (doses to about 37.9 µM), for inactives: top-dose activity change, negative = inhibition, most hits filed as inhibitors; hit rate 1.2% among 300,000; AID 540256; calls by dose curve; tested in HEK293 cells; note: nearly all actives have a fitted effect of over 50% in size
An asterisk follows results filed as active; i = inactive; ? = inconclusive; · = not tested or not shown; [ ] = dose if it differs, or a comment. % is set by controls: 0 for no effect and ±100 for the full control effect; potency is the fitted concentration of half-maximal effect.

SMILES	Marburg entry inh	HCV inhibitor	Vaccinia mCherry	VACV Venus inh	Lassa entry inh
Cc1ccc(S(=O)(=O)N2CCCCC2)cc1NC(=O)Cn1cnnn1	·	27%	·	·	·
COc1ccc(-n2nc3c(N4CCCC(C(=O)NCCc5ccc(C)cc5)C4)nnc(C)c3c2C)cc1 (centres undefined)	·	·	?	?	-12%[46.1 µM]
Cc1cc(C)cc(Nc2cc(C)nc3nc(-c4ccco4)nn23)c1	·	·	-24%	-25%	-28%[46.1 µM]
COc1ccc(OC)c(-c2ccnc(-n3ncc(C(=O)N(C)CCc4ccccn4)c3C)n2)c1	·	·	-15%	-4%	·
CC[C@H](C)[C@@H]1NC(=O)[C@@H](CC(C)C)NC(=O)[C@H](C(C)C)NC(=O)[C@H]2CSSC[C@H](NC1=O)C(=O)N2	·	·	5µM*	4.5µM*	·
O=C(NCC1CCCCC1)c1cc2ccccc2cc1O	?	13µM*	?	-24%	?
CN1CCN(Cc2nc3ccccc3c(=O)n2Cc2nc(-c3cccc([N+](=O)[O-])c3)cs2)CC1	?	2.5µM*	-23%	-13%	?
COCCCNC(=S)N1CCN(c2nc(-c3ccccc3)cs2)CC1	·	13µM*	·	·	·
Cc1ccc(CN(C(=O)COc2ccc(C(C)C)cc2)C2CCS(=O)(=O)C2)o1 (centres undefined)	5%[46.1 µM]	·	-17%	-17%	14%[46.1 µM]
CCc1cc(C(=O)OC)c(NC(=O)CSc2nccn2C)s1	1%	10µM*	-14%	-27%	-6%
CCN1CCN(c2nnc(-n3cccc3C(=O)NCc3ccccc3OC)s2)CC1	·	·	-14%	-12%	-17%[46.1 µM]
Cc1cccc(NC(=O)Cn2c(=O)n(CCCCCC(=O)NCc3ccccc3)c(=O)c3sccc32)c1	?	·	6%	11%	-11%[46.1 µM]
COc1ccc(CC(=O)Nc2nnc3n2CCS3)cc1	·	·	-3%	0%	10%[46.1 µM]
Cc1cc(-c2ccccc2)nc(N/N=C/c2ccc(N(C)C)cc2)n1	·	13µM*	·	·	·
Cc1ccc2nc(N3CCN(C)CC3)c(C#N)cc2c1	?	-17%	-11%	-16%	16%
COc1cc(C)ccc1OCCSc1nc2ccc(NC(=O)c3cccs3)cc2s1	?	·	i	-14%	-2%[46.1 µM]
Cc1cc(C)cc(C(=O)N(CCc2ccccc2)C2CC3CCC(C2)N3C)c1 (centres undefined)	3.2µM*	-25%	-11%	?	?
Cc1sc2ncnc(NCc3ccccc3)c2c1C	-27%	5.6µM*	·	?	-23%
CCCCOc1ccc(C(=O)NNC(=O)c2cnccn2)cc1OC	?	13µM*	?	?	?
Cc1ccc(NC(=O)CSc2nc(NS(=O)(=O)c3ccccc3)cc(=O)[nH]2)cc1	?	21%	-14%	-8%	5%
S=c1nc[nH]c2c1ncn2C1CCCO1 (centres undefined)	?	12%	11µM*	?	?
CC(NC(=O)c1cccc(Nc2nc3ccccc3n3nnnc23)c1)c1ccccc1 (centres undefined)	·	·	?	10µM*	?
COc1ccccc1C(=O)N[C@@H]1c2ccccc2C2(CCN(Cc3nccs3)CC2)[C@H]1OC	·	·	-21%	-6%	·
Cc1noc(C)c1C(=O)OCC(=O)c1ccc[nH]1	34%	-5%	·	·	18%
Cc1ccc(C)c(S(=O)(=O)N2CCCC2CNC(=O)c2ccc([N+](=O)[O-])cc2)c1 (centres undefined)	?	11µM*	-23%	-8%	?
SMILES	Marburg entry inh	HCV inhibitor	Vaccinia mCherry	VACV Venus inh	Lassa entry inh
O=C(OCc1ccccc1)c1ccc(-c2nnn(Cc3ccccc3F)n2)cc1	0%[46.1 µM]	·	-15%	-18%	11%[46.1 µM]
COC(=O)C1=C(C)N(Cc2ccccc2)C(=NCC2CC2)NC1c1ccccc1 (centres undefined)	-1%[14.2 µM]	·	·	·	·
O=C(O)c1cccnc1Cl	-1%	9%	·	·	-1%
CN1CCN(Cc2nc3ccccc3c(=O)n2Cc2nc(-c3ccc4ccccc4c3)cs2)CC1	?	11µM*	?	13µM*	?
O=C(CSc1ccc(S(=O)(=O)N2CCOCC2)cn1)Nc1ccc(OC(F)F)cc1	·	6%	·	·	·
CCOc1nc(-c2ccccc2)ccc1-c1noc(-c2ccc(C)cc2)n1	19%[46.1 µM]	·	-4%	5%	-2%[46.1 µM]
CNC(=O)[C@@H]1C[C@H](Sc2nc3ccccc3[nH]2)CN1Cc1cccc(C(F)(F)F)c1	·	·	-9%	-6%	·
CO/N=C/c1ccc(N2CCN(C(=O)c3ccc(Cl)cc3Cl)CC2)c([N+](=O)[O-])c1	?	8.9µM*	·	·	?
Cc1ccccc1CN1[C@H](C)[C@@H](c2ccccc2)Oc2c(Cl)cccc2S1(=O)=O	·	·	·	·	-12%[46.1 µM]
COc1ccc2c(c1)CCC1C2CC[C@@]2(C)C1CC[C@@H]2NCCCCCCN1C(=O)CCC1=O (some centres undefined)	?	·	·	·	13µM*
CC(C)N1C(=O)S/C(=C/c2ccc(Sc3nc4ccccc4[nH]3)o2)C1=O	?	10µM*	?	?	?
CCOC(=O)c1c(NC(=O)CCl)sc(CN(C)C)c1-c1ccccc1	?	?	-13%	-9%	-22%
O=C(Nc1cccc(/C=C/c2nc3ccccc3c(=O)[nH]2)c1)c1ccccc1Cl	·	5µM*	·	·	·
Nc1cccc(/C=C2\C=Cc3ccccc32)c1	·	·	-13%	-12%	·
C=CC1(O)C(OC)=CC2C(=O)C1C(c1ccccc1)C2C (centres undefined)	14%[14.2 µM]	·	·	·	?
COc1ccc(CCNC(=O)Cn2c(=O)nc(-c3ccccc3)c3ccccc32)cc1OC	·	·	i	-18%	-15%[46.1 µM]
CCN1CCN(CCNC(=O)C2CCCN(Cc3nc(-c4cccc(Cl)c4)oc3C)C2)CC1 (centres undefined)	-1%	10µM*	-11%	-7%	·
CCOC(=O)c1c(C)[nH]c(C)c1C(=O)COC(=O)c1ccc(Cl)c(S(=O)(=O)NCc2ccccc2)c1	-16%[46.1 µM]	7.1µM*	?	?	-27%
Cc1ccc(O[C@@H]2[C@H](O)CO[C@H]2C=CC#Cc2ccc(C(C)(C)C)cc2)cc1	-35%[14.2 µM]	·	·	·	?
Cc1ccc(NC(=O)N2CCCN(Cc3ccc(F)cc3)C2)cc1C	6.3µM*	?	·	-23%	-17%
COc1ccc2nc(C)cc(NCc3cccc(C(F)(F)F)c3)c2c1	?	10µM*	-26%	?	?
COc1ccc2[nH]c(C(O)C(O)c3nc4c(OC)c(OC)ccc4[nH]3)nc2c1OC (centres undefined)	·	·	-4%	-20%	·
CCN(CC)CCNC1=NCCn2c1cc1cc(OC)ccc12	?	6.3µM*	·	·	8.2µM*
C(=C\c1ccnc2ccccc12)/c1cccnc1	·	·	-4%	-25%	·
